By AC50 is commonly meant the concentration giving half of the maximal activity seen.

Results filed as inconclusive are left out. Active and inactive are the calls of the source. How the source made its calls, unless noted: active means hit-call score of the fitted dose curve at least 0.9, where 1 is the maximum; inactive means score below 0.9.

For 8 compounds, outcome and AC50 results are on record in PubChem BioAssay (EPA / NIEHS).

The target in experiment [1] is Oxysterols receptor LXR-beta (Homo sapiens) (UniProt P55055). In words: ATG_LXRb_TRANS: Attagene TRANS-FACTORIAL HepG2 Assay for human Liver X Receptor beta (LXRb) (AID 2282981; active means hit-call score of the fitted dose curve at least 0.9, where 1 is the maximum). The following applies: HepG2 Attagene TRANS GAL4-LXRb reporter, mRNA. An outline of the steps:
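Readout: fluorescent reporter mRNA fragments resolved by capillary electrophoresis after RT-PCR. System: transiently transfected human HepG2, exogenous LXRb-Gal4 chimera driving GAL4-UAS reporter, 24 h dosing. Activity fitted upward against DMSO baseline.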

Experiment [2] can be described thus: ATG_M_06_TRANS: Attagene TRANS-FACTORIAL HepG2 Assay for M06 Transcription Factor (Internal Marker) (AID 2282983; active means hit-call score of the fitted dose curve at least 0.9, where 1 is the maximum;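 further: reporter transcript level by RT-PCR then capillary electrophoresis fluorescence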). The note with it: HepG2 Attagene TRANS M06 internal marker reporter. An outline of the steps: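 Background control endpoint: reporter mRNA from transiently transfected HepG2 after 24 h dosing, detected by RT-PCR with capillary electrophoresis fluorescence. Analysed for gain versus DMSO.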

Experiment [3] in a line: ATG_M_32_TRANS: Attagene TRANS-FACTORIAL HepG2 Assay for M32 Transcription Factor (Internal Marker) (AID 2282984; active means hit-call score of the fitted dose curve at least 0.9, where 1 is the maximum;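 further: transcript level of a background control reporter unit measured by RT-PCR and capillary electrophoresis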). The following applies: HepG2 Attagene TRANS M32 internal marker reporter. An outline of the steps: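 Read-out: fluorescent reporter cDNA fragments resolved by capillary electrophoresis after RT-PCR of total RNA. Transfected HepG2 cells were exposed to chemical for 24 h. Activity scored in the positive direction relative to DMSO.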

Experiment [4] deals with Nuclear respiratory factor 1 (Homo sapiens) (UniProt Q16656). In words: ATG_NRF1_CIS: Attagene CIS-FACTORIAL HepG2 Assay for human Nuclear Respiratory Factor 1 (NRF1) Orphan Gene (AID 2282987). The note with it: HepG2 NRF1 cis-element reporter, Attagene multiplex; actives raise or lower the signal. An outline of the steps:
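Reporter mRNA induction or loss in HepG2 cells after 24 h dosing; cis-regulated reporter constructs report endogenous transcription-factor activity. Quantified by RT-PCR/capillary electrophoresis fluorescence, DMSO-referenced.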

Experiment [5] is described as follows: ATG_NFI_CIS: Attagene CIS-FACTORIAL HepG2 Assay for human Nuclear Factor I (NFI) (AID 2282989). The note with it: HepG2 cis-regulatory reporter, NFI response element transcription; actives raise or lower the signal. An outline of the steps: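 Cells: human liver HepG2, transiently transfected with promoter-regulated reporter transcription units. Exposure 24 h. Detection: fluorescent RT-PCR products separated by capillary electrophoresis, normalised to DMSO negative control.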

The target of experiment [6] is Myc proto-oncogene protein (Homo sapiens) (UniProt P01106). Kind of experiment: ATG_Myc_CIS: Attagene CIS-FACTORIAL HepG2 Assay for human Myelocytomatosis (Myc) Proto-Oncogene Transcription Factor (AID 2282990). The note with it: HepG2, Attagene cis-reporter transcription factor activity; actives raise or lower the signal. The method in brief: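 Read-out: fluorescent reporter mRNA fragments resolved by capillary electrophoresis after RT-PCR. Human HepG2 liver cells carried transfected cis-element reporter units and were dosed for 24 h. Gain or loss of signal fitted relative to DMSO baseline.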

Experiment [7] can be described thus: ATG_NF_kB_CIS: Attagene CIS-FACTORIAL HepG2 Assay for human Nuclear Factor Kappa B (NF-kB) (AID 2282991). The following applies: HepG2 Attagene cis-factorial NF-kB reporter mRNA; actives raise or lower the signal. The method in brief: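 DMSO served as negative control and baseline for bidirectional curve fitting. Transiently transfected HepG2 cells were dosed for 24 h, then reporter transcripts were measured by RT-PCR with capillary electrophoresis detection.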

The nature of experiment [8]: ATG_NRF2_ARE_CIS: Attagene CIS-FACTORIAL HepG2 Assay for human Nuclear Factor Erythroid 2 Related Factor 2 (NFR2) response to Antioxidant Response Elements (ARE) (AID 2282992).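 On AC50: reporter mRNA level measured by RT-PCR and capillary electrophoresis fluorescence.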 The following applies: HepG2 Attagene ARE/NRF2 reporter, transcription factor activity; actives raise or lower the signal. An outline of the steps: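 Fluorescence intensity of reporter-specific cDNA fragments, separated by capillary electrophoresis, reflects mRNA induction in transfected HepG2 cells at 24 h. Activity is fitted bidirectionally, DMSO serving as baseline.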

The nature of experiment [9]: ATG_Oct_MLP_CIS: Attagene CIS-FACTORIAL HepG2 Assay for human Octamer-Binding Transcription Factor (Oct) (AID 2282993). The note with it: HepG2 Attagene cis-factorial Oct reporter, mRNA; actives raise or lower the signal. An outline of the steps:
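HepG2, transient MRTU transfection, cis promoter elements; 24 h dosing; RT-PCR/CE fluorescence read-out of reporter mRNA; fit both directions vs DMSO.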

Experiment [10] concerns the target Cellular tumor antigen p53 (Homo sapiens) (UniProt P04637). Kind of experiment: ATG_p53_CIS: Attagene CIS-FACTORIAL HepG2 Assay for human p53 Transcription Factor (AID 2282994). The following applies: HepG2 p53 cis-element reporter, Attagene mRNA; actives raise or lower the signal. The method in brief: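 Transiently transfected HepG2 (multiple cis reporter transcription units); exposure 24 h; reporter RNA via RT-PCR, 6-FAM extension, 2 h HpaI digest at 37 C, CE detection; DMSO baseline.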

A short description of experiment [11]: BSK_3C_TissueFactor: BioMAP Diversity Plus: 3C Assay for Tissue Factor Biomarker Activity (AID 2282997). The note with it: BioMAP 3C HUVEC, tissue factor biomarker readout; actives raise or lower the signal. The method in brief: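 After a 24 h chemical exposure of primary human umbilical vein endothelial cells, Tissue Factor levels were quantified by ELISA.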

A short description of experiment [12]: BSK_3C_uPAR: BioMAP Diversity Plus: 3C Assay for Urokinase-type plasminogen activator receptor (uPAR) Biomarker Activity (AID 2282998). The following applies: BioMAP 3C HUVEC, uPAR biomarker ELISA; actives raise or lower the signal. An outline of the steps: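 A multiplexed primary-cell system built on human umbilical vein endothelium was used, with chemical present for 24 h before reading. Cell-surface uPAR was detected by ELISA; signal change in either direction counted against DMSO.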

Experiment [13] is described as follows: BSK_4H_Eotaxin3: BioMAP Diversity Plus: 4H Assay for Eotaxin 3 Biomarker Activity (AID 2283000).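 Further: CCL26 protein level quantified by ELISA in parallel with SRB cytotoxicity check.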 The note with it: primary human endothelial cells (HUVEC); actives raise or lower the signal. An outline of the steps: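 Chemicals were added to human umbilical vein endothelium cultures, and Eotaxin-3 was quantified by ELISA at 24 h. Values were derived by bidirectional fitting with DMSO serving as negative control and activity baseline.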

Experiment [14] concerns the target Nuclear receptor subfamily 4 group A member 2 (Homo sapiens) (UniProt P43354). Kind of experiment: ATG_NURR1_TRANS: Attagene TRANS-FACTORIAL HepG2 Assay for human Nuclear Receptor Related Protein 1 (NURR1) (AID 2282985; active means hit-call score of the fitted dose curve at least 0.9, where 1 is the maximum). The following applies: HepG2 Attagene TRANS reporter, mRNA readout. An outline of the steps: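 Read-out: reporter mRNA induction by RT-PCR plus capillary electrophoresis with fluorescence detection, after 24 h dosing of transfected HepG2 cells. Exogenous NR-Gal4 chimera activity drives GAL4-UAS reporter; activity fitted upward versus DMSO.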

The nature of experiment [15]: BSK_3C_VCAM1: BioMAP Diversity Plus: 3C Assay for Vascular cell adhesion molecule 1 (VCAM1) Biomarker Activity (AID 2282999). The note with it: BioMAP 3C HUVEC, VCAM1 ELISA, cytokine-stimulated; actives raise or lower the signal. The method in brief:
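HUVEC primary cells, 24 h compound exposure; VCAM-1 by ELISA; gain/loss of signal fitted bidirectionally vs DMSO baseline.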
(In general: In an ELISA, binding on a coated surface is turned into a signal by an enzyme label.)

Experiment [16] has as its target Oxysterols receptor LXR-alpha (Homo sapiens) (UniProt Q13133). In words: ATG_LXRa_TRANS: Attagene TRANS-FACTORIAL HepG2 Assay for human Liver X Receptor alpha (LXRa) (AID 2282980; active means hit-call score of the fitted dose curve at least 0.9, where 1 is the maximum). The note with it: HepG2 Attagene TRANS reporter, LXRa transactivation. An outline of the steps: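 Transfect HepG2 with GAL4-UAS multiplex reporter constructs (TRANS format, chimeric receptor-GAL4); treat 24 h; extract RNA, reverse-transcribe, PCR-amplify, FAM-label, HpaI-digest; resolve fragments by capillary electrophoresis. Upward response vs DMSO.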

In experiment [17] the target is Transcriptional activator Myb (Homo sapiens) (UniProt P10242). Kind of experiment: ATG_Myb_CIS: Attagene CIS-FACTORIAL HepG2 Assay for human Myeloblastosis (Myb) Proto-Oncogene Transcription Factor (AID 2282986). The note with it: HepG2 Attagene CIS-FACTORIAL Myb reporter transcription; actives raise or lower the signal. The method in brief: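 Using HepG2 liver cells bearing transiently transfected cis-promoter reporter constructs, the assay measures induction or loss of reporter mRNA after 24 hours of dosing. Detection used fluorescently labeled RT-PCR products separated by capillary electrophoresis.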

Experiment [18] has as its target Hepatocyte nuclear factor 4-alpha (Homo sapiens) (UniProt P41235). Kind of experiment: ATG_HNF4a_TRANS: Attagene TRANS-FACTORIAL HepG2 Assay for human Hepatocyte Nuclear Factor 4 alpha (HNF4a) (AID 2282982; active means hit-call score of the fitted dose curve at least 0.9, where 1 is the maximum). The note with it: HepG2 HNF4a transactivation reporter, mRNA readout. The method in brief: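 Transient MRTU transfection of HepG2, 24 h dosing. Readout: reporter mRNA via RT-PCR + capillary electrophoresis, fluorescence; activity fit upward relative to DMSO control.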

Sequence of Cellular tumor antigen p53 (Homo sapiens) (P04637 whole entry, looked up): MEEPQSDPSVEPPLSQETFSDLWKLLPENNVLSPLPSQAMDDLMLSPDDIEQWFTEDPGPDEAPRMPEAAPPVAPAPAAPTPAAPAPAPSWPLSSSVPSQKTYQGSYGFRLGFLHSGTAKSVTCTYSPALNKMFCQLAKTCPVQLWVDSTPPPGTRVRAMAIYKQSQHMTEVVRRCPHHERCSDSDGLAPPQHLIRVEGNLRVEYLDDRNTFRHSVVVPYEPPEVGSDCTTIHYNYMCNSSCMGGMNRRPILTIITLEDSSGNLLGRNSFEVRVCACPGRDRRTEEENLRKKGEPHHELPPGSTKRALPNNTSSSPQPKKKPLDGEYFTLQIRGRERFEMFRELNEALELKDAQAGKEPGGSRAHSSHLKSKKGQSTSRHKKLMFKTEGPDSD
Sequence of Transcriptional activator Myb (Homo sapiens) (P10242 whole entry, looked up): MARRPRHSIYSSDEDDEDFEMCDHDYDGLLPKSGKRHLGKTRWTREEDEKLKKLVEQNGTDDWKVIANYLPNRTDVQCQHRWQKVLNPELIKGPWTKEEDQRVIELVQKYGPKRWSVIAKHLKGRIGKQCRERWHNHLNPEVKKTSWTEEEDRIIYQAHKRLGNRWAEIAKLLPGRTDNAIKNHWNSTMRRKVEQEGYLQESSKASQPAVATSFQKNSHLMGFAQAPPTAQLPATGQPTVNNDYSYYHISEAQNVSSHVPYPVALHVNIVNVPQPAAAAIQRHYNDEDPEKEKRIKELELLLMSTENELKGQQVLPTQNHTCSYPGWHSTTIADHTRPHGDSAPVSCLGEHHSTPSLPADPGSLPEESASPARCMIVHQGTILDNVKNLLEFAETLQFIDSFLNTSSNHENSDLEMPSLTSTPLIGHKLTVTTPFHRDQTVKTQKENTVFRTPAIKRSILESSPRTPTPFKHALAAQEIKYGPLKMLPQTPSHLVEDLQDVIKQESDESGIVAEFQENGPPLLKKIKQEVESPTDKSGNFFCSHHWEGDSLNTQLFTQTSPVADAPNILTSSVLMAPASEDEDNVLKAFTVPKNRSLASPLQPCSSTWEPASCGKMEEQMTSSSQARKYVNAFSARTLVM
Sequence of Oxysterols receptor LXR-beta (Homo sapiens) (P55055 whole entry, looked up, the tested form may be a part): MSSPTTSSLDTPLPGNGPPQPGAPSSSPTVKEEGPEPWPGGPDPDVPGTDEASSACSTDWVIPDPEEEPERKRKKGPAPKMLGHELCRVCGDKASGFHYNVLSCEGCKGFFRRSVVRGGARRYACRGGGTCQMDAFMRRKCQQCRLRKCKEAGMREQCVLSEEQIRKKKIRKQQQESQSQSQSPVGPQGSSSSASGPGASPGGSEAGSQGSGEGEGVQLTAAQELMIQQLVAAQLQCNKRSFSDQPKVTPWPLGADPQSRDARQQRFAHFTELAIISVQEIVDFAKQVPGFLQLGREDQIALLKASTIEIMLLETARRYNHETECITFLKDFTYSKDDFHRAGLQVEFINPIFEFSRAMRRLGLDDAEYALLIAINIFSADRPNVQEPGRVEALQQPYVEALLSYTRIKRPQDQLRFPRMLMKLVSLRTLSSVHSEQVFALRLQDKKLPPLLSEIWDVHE
Sequence of Nuclear receptor subfamily 4 group A member 2 (Homo sapiens) (P43354 whole entry, looked up, the tested form may be a part): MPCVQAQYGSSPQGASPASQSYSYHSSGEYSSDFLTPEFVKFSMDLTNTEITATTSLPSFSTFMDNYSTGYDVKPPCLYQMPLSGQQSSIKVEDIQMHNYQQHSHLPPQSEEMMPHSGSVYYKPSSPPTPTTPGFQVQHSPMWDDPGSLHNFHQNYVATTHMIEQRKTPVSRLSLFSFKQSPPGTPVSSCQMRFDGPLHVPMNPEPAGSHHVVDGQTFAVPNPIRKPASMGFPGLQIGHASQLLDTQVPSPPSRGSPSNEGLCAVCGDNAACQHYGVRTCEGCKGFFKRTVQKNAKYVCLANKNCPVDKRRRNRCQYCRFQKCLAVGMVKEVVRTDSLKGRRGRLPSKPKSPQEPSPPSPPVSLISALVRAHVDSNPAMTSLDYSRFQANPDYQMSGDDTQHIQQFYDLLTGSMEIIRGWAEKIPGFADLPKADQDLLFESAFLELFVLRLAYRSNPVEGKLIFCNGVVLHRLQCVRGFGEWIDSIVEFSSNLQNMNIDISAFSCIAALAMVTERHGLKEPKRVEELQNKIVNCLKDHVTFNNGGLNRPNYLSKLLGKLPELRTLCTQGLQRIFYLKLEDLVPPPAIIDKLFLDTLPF
Sequence of Myc proto-oncogene protein (Homo sapiens) (P01106 whole entry, looked up, the tested form may be a part): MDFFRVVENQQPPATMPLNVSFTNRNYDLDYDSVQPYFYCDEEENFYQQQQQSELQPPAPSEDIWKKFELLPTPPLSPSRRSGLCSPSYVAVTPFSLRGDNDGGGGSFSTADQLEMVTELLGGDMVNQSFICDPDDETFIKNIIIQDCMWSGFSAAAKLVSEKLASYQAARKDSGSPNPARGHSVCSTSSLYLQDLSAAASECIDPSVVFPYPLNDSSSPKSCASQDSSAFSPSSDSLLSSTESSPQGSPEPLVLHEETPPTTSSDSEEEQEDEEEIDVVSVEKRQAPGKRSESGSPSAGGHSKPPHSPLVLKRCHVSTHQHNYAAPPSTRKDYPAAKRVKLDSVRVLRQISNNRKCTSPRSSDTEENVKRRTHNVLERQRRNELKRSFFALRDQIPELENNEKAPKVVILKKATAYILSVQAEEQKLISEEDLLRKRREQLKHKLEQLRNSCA
Sequence of Oxysterols receptor LXR-alpha (Homo sapiens) (Q13133 whole entry, looked up, the tested form may be a part): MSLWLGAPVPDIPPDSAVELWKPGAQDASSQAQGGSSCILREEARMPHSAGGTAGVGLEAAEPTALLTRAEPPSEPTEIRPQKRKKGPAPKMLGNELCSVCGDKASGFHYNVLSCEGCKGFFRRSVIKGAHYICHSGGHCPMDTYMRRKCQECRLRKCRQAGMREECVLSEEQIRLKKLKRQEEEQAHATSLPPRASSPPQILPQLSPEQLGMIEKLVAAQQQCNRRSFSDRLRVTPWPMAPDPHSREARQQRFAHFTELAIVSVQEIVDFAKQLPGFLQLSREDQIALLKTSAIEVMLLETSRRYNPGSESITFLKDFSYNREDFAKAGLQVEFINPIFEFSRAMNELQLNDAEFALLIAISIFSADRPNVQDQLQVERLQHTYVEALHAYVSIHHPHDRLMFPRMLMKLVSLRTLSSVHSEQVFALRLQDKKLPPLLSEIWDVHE
Sequence of Nuclear respiratory factor 1 (Homo sapiens) (Q16656 whole entry, looked up): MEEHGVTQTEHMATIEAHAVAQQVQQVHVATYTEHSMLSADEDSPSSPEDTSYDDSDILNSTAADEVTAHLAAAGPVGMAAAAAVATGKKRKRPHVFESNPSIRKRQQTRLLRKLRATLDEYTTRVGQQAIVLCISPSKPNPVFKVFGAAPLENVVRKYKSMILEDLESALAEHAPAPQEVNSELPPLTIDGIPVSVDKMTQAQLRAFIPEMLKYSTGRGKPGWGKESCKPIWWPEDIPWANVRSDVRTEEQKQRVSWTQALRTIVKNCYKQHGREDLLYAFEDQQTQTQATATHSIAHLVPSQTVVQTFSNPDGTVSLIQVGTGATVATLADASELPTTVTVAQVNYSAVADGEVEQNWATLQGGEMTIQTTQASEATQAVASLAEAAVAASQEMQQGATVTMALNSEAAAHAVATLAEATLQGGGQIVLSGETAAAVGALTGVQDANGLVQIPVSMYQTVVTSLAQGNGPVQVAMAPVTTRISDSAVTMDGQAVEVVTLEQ
Sequence of Hepatocyte nuclear factor 4-alpha (Homo sapiens) (P41235 whole entry, looked up): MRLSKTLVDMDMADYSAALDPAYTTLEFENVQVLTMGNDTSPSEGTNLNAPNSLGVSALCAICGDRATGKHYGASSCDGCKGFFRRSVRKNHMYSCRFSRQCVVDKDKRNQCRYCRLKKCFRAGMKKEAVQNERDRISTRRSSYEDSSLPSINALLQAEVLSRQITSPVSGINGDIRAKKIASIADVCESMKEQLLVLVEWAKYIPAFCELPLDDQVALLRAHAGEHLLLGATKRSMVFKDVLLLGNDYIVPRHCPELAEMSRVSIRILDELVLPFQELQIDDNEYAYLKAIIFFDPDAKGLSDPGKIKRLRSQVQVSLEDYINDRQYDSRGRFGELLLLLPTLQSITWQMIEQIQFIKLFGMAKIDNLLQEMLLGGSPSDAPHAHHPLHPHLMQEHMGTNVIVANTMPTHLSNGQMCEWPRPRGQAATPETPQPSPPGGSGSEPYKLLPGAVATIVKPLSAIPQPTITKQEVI

For `CCCN(CCC)N=O`, the compound was classed as inactive in [1], in experiment [2], in experiment [3], in experiment [4], in [5] and in experiment [6]. Also, the compound was classed as inactive in experiment [7], in [8], in [9], in [10], in experiment [11] and in [12]. Also, the result in experiment [13] was inactive.
With `CCOCCOC(C)=O`, the call in experiment [2], in experiment [14], in [4], in experiment [5], in experiment [6] and in experiment [8] was inactive. Moreover, the call in experiment [9], in [10], in experiment [11], in experiment [12], in experiment [15] and in experiment [13] was inactive.
On to `N#Cc1ccc(N(CC(N)=O)CC(F)(F)F)cc1C(F)(F)F`, for which the call in [16], in experiment [17], in experiment [4], in [5], in experiment [6] and in experiment [9] was inactive. In addition, the result in experiment [10], in [11], in experiment [12] and in experiment [15] was inactive. In experiment [8], the AC50 was 170 µM (active).
`CC#Cc1cc(C)nc(Nc2ccccc2)n1`: the compound was called inactive in experiment [1], in experiment [2], in [3], in [14], in experiment [4] and in experiment [5]. Moreover, the call in experiment [6], in experiment [7], in [9], in experiment [10], in experiment [11] and in experiment [12] was inactive. Further, in experiment [13], the result was inactive. The AC50 in [8] was 56.5 µM (active).
As to `Cc1cc2c3c(c1)C(c1ccccc1)=N[C@@H](NC(=O)c1ccncc1)C(=O)N3CC2`, the compound was classed as inactive in experiment [3], in [14], in experiment [4], in [5], in experiment [6] and in experiment [10]. Also, the result in experiment [11] and in [12] was inactive. Moreover, the AC50 was 96.6 µM (active) in [8] and 74 µM (active) in [9].
On to `CC(C)C(=O)OCC(C)(C)C(OC(=O)C(C)C)C(C)C` (configuration not stated), for which the outcome in [16], in experiment [1], in experiment [14], in experiment [4], in experiment [5] and in experiment [6] was inactive. Besides, the compound was classed as inactive in [7], in [8], in experiment [9], in [10], in experiment [11] and in [12]. For the same compound, the result in experiment [13] was inactive.
Consider `CCNc1nc(NC(C)C)nc(SC)n1`, for which the outcome in experiment [16], in [1], in experiment [18], in experiment [2], in [3] and in experiment [17] was inactive. Besides, the compound was classed as inactive in experiment [4], in [5], in experiment [6], in [7], in experiment [8] and in experiment [9]. Moreover, the outcome in experiment [11] and in [12] was inactive.
For the compound `C=CC(=O)NCNC(=O)C=C`, the call in experiment [1], in [2], in [14], in [17], in [4] and in experiment [5] was inactive. Further, the outcome in experiment [6], in experiment [9], in [10], in experiment [11], in experiment [12] and in experiment [15] was inactive. Besides, the result in [13] was inactive. Besides, the AC50 was 100 µM (active) in experiment [7] and 61.1 µM (active) in experiment [8].
